Assay outcomes as filed in PubChem BioAssay.
The list is not random: actives were taken first. Their share in the collection is about 5.4%.
VP16 counter = VP16 counterscreen qHTS for inhibitors of ROR gamma transcriptional activity; Drosophila S2 Gal4-VP16 UAS-luciferase, luminescence, 20 h; Potency, µM (doses to about 53.6 µM), inactives show top-dose activity, negative = inhibition, hits mostly inhibitors; 310,000 compounds, 3.5% hits; AID 2546, 2010;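 note: Gal4-VP16 expression switched on by copper sulfate through the metallothionein promoter; potency is the fitted concentration of half-maximal effect; % is set by controls: 0 for no effect and ±100 for the full control effect; nearly all actives have a fitted effect of over 50% in size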
p53 reactivation = qHTS assay for re-activators of p53 using a Luc reporter. H1299 p53-A138V BP100-luciferase reporter, luminescence, 24 h. 320,000 compounds, 0.063% hits. Potency, µM (highest dose often 92.2 µM), for inactives: top-dose activity change, positive = activation, usual class: activators; note: potency is the fitted concentration of half-maximal effect; % of control where 0% means no effect; nearly all actives have a fitted effect of over 45% in size
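H1299 (p53-null), stable ts p53-A138V + BP100-Luc; 1000 cells/well, Opti-MEM/10% FBS; cpd 4 pt, 1:5; 24 h, 37 deg C, 5% CO2; detection reagent 10 min RT; luminescence.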
CtBP-E1A blk = qHTS Assay for Inhibitors of the CtBP/E1A Interaction; CtBP / adenovirus E1A interaction (AlphaScreen); AlphaScreen GST-E1A/His-CtBP binding, 1536-well; stronger effect = lower value; activity change, % (no concentration beside the values); 340,000 compounds, 0.49% hits; AID 651724, 2012; in the data active = activity change below about -65%; inconclusive = mostly about -30% to -63%; note: % is set by controls: 0 for no effect and ±100 for the full control effect
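Steps: dispense buffer (Tris pH 8.0, NaCl 300 mM, TCEP 1 mM, BSA, Tween 20); add 5X protein mix (GST-E1A, His-CtBP, 125 nM each); pin 23 nL compound; 2 h at 37 °C, dark; add 5X beads (50 ug/mL); 1 h; read.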
RORgamma inh = qHTS for inhibitors of ROR gamma transcriptional activity; Drosophila S2 Gal4-RORgamma UAS-luciferase reporter, 20 h; AID 2551, 2010; 310,000 compounds, 5.4% hits; Nuclear receptor ROR-gamma (Mus musculus), P51450; Potency, µM (doses to about 53.6 µM), without a hit: at the highest dose activity change, negative = inhibition, hits mostly inhibitors; note: potency is the fitted concentration of half-maximal effect; % is set by controls: 0 for no effect and ±100 for the full control effect; nearly all actives have a fitted effect of over 60% in size
Target sequence (P51450 whole entry, looked up, the tested form may be a part): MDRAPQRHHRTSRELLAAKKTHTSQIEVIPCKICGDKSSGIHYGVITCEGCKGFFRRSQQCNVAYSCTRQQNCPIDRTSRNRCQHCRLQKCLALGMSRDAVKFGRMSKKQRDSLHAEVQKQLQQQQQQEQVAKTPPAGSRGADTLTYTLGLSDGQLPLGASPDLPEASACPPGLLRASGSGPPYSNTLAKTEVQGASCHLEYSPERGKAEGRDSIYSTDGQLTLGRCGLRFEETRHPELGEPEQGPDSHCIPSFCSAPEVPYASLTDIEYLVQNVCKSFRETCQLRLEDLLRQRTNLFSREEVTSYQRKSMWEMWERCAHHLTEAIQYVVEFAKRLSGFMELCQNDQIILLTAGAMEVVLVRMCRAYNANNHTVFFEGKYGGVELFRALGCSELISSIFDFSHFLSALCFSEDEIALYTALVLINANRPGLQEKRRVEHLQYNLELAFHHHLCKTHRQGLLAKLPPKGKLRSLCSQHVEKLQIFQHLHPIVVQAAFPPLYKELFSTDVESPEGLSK
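Schneider cells (Drosophila), stable Gal4 DBD–ROR gamma + UAS-luc; 1 hr cmpd preincubation; Cu2+ induction 700 uM final; 20 hr ambient; luminescence.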
Six1-Eya2 blk = qHTS Assay for Inhibitors of the Six1/Eya2 Interaction; Homeobox protein SIX1 (Homo sapiens) + Protein phosphatase EYA2 (Homo sapiens), …; AlphaScreen GST-Six1/His-Eya2 binding, biochemical; stronger effect = lower value; activity change, % (test concentration not listed); 360,000 compounds, 0.56% hits; AID 651725, 2012; in the data active = activity change below about -65%; inconclusive = mostly about -30% to -63%; note: % is set by controls: 0 for no effect and ±100 for the full control effect
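AlphaScreen with GST-Six1 and His-Eya2 (5X mix: 250 nM and 500 nM), glutathione donor and nickel acceptor beads; buffer 50 mM Tris pH 8.0, 300 mM NaCl, 1 mM TCEP; 1 h at 37 C in the dark.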
The depositor's hits bear a star; [ ] = remark or other dose. Unless noted, calls come from the whole dose curve; as a rule, active = well fitted curve in the direction sought with a large enough effect; inconclusive = small, poorly fitted or top-dose-only effect, or another doubt; inactive = no such curve, though single readings can be large; an effect the other way counts as inactive or inconclusive.

What do the screens show for `CCN1CNC(=S)N(c2ccccc2OC)C1`?
VP16 counter: -0.3%; p53 reactivation: 0.1%; CtBP-E1A blk: -15.9; RORgamma inh: -22.6%; Six1-Eya2 blk: -4.3

What do the screens show for `COc1ccc(/C(C)=N/Nc2nc3ccccc3nc2C)cc1`?
VP16 counter: 12.6µM*; p53 reactivation: inconclusive; CtBP-E1A blk: -16.5; RORgamma inh: 2.51µM*; Six1-Eya2 blk: 5.5

What do the screens show for `c1ccc(-c2cc3c(ccc4nonc43)nn2)cc1`?
VP16 counter: 5.8%; p53 reactivation: inconclusive; CtBP-E1A blk: 4.8; RORgamma inh: 13.6%; Six1-Eya2 blk: -2.3

Results for O=C(Cn1cc(SCc2cccc(Cl)c2)c2ccccc21)N1CCOCC1 ?
VP16 counter: -15.9%; p53 reactivation: 28.2µM*; CtBP-E1A blk: -6.3; RORgamma inh: -0.6%; Six1-Eya2 blk: -9.3

How did COc1cc(/C=C\c2ccc(OC)cc2OC)cc(OC)c1 do in these assays?
VP16 counter: -14.7%; RORgamma inh: inconclusive

What do the screens show for `CCCCNC(=S)NNC(=O)c1nn(C)cc1Cl`?
VP16 counter: -29.9%; p53 reactivation: -7.0%; CtBP-E1A blk: 0.0; RORgamma inh: 14.1µM*; Six1-Eya2 blk: 2.3

What do the screens show for `Cc1ccc2oc(=O)c3cnn(CC(=O)N(CCC(C)C)Cc4ccco4)c3c2c1`?
VP16 counter: -1.0%; p53 reactivation: 0.6%; CtBP-E1A blk: 7.8; RORgamma inh: -21.6%; Six1-Eya2 blk: -0.3

How did CC(=O)c1ccc(NC(=S)NC2CCCC(C)C2C)cc1 (configuration not stated) do in these assays?
VP16 counter: inconclusive; p53 reactivation: 1.4%; CtBP-E1A blk: 6.2; RORgamma inh: 5.01µM*; Six1-Eya2 blk: 8.7

How did CC1=Nc2ccccc2/C1=C/c1sc(=N)n(-c2nccs2)c1O do in these assays?
VP16 counter: 0.794µM*; p53 reactivation: -35.6%; CtBP-E1A blk: inconclusive; RORgamma inh: 0.631µM*; Six1-Eya2 blk: inconclusive

Results for CC(C)(C)NC(=O)c1cccc(NC(=O)c2ccc(NC(=O)c3ccco3)cc2)c1 ?
VP16 counter: -21.9%; p53 reactivation: -2.4%; CtBP-E1A blk: -16.0; RORgamma inh: 7.1%; Six1-Eya2 blk: -79.4*

What do the screens show for `CSC(=S)N/N=C(\C)c1ccccc1`?
VP16 counter: 4.47µM*; p53 reactivation: 0.8%; CtBP-E1A blk: -2.6; RORgamma inh: 0.447µM*; Six1-Eya2 blk: -12.9

How did CC(C)Cn1c(-c2ccccc2)nc(=S)c2c1CCCC2 do in these assays?
VP16 counter: -15.9%; p53 reactivation: 2.2%; CtBP-E1A blk: -3.8; RORgamma inh: 20µM*; Six1-Eya2 blk: 1.1

Results for S=c1nc(-c2ccccc2)n(Cc2ccco2)c2c1CCCC2 ?
VP16 counter: inconclusive; p53 reactivation: -5.6%; RORgamma inh: 17.8µM*

How did Cn1c(-c2ccccc2)cnc1SCC(=O)N1CCCc2ccccc21 do in these assays?
VP16 counter: inconclusive; p53 reactivation: 6.0%; CtBP-E1A blk: -3.7; RORgamma inh: inconclusive; Six1-Eya2 blk: -15.1

What do the screens show for `O=C1NC(=S)S/C1=C\C=C\c1ccc([N+](=O)[O-])o1`?
VP16 counter: 4.47µM*; p53 reactivation: -14.5%; CtBP-E1A blk: inconclusive; RORgamma inh: 5.62µM*; Six1-Eya2 blk: inconclusive

What do the screens show for `CC(C)CC(=O)/C(=C\c1ccc(Cl)cc1Cl)n1cncn1`?
VP16 counter: 5.01µM*; p53 reactivation: -24.2%; RORgamma inh: 4.47µM*; Six1-Eya2 blk: -3.1

What do the screens show for `Cc1ccc2nc(NC(=O)c3ccc(OCC4CCCO4)cc3)sc2c1` (configuration not stated)?
VP16 counter: inconclusive; p53 reactivation: inconclusive; CtBP-E1A blk: -1.5; RORgamma inh: 4.47µM*; Six1-Eya2 blk: -1.1

How did O=C(N/N=C/c1ccccn1)c1cc(C2CC2)[nH]n1 do in these assays?
VP16 counter: -6.5%; p53 reactivation: 4.3%; CtBP-E1A blk: -68.4*; RORgamma inh: inconclusive; Six1-Eya2 blk: inconclusive

What do the screens show for `CCOc1cc(C=O)ccc1OCCCN1C(=O)NC(C)(C)C1=O`?
VP16 counter: 14.5%; p53 reactivation: -2.9%; CtBP-E1A blk: 6.2; RORgamma inh: 19.9%; Six1-Eya2 blk: -0.1

What do the screens show for `C(=C\c1ccco1)/c1ccc2ccccc2n1`?
VP16 counter: 4.1%; p53 reactivation: inconclusive; CtBP-E1A blk: 21.6; RORgamma inh: 12.3%; Six1-Eya2 blk: -0.4

What do the screens show for `Cc1ccccc1/C=C1\SC(=S)N(/N=C/c2cc([N+](=O)[O-])ccc2O)C1=O`?
VP16 counter: inconclusive; p53 reactivation: 8.6%; CtBP-E1A blk: -91.6*; RORgamma inh: inconclusive; Six1-Eya2 blk: inconclusive

What do the screens show for `CCN(CC)C(=O)c1sc2nc(-c3ccccn3)[nH]c(=O)c2c1C`?
CtBP-E1A blk: -88.4*; Six1-Eya2 blk: -89.9*

Results for CC(c1n[nH]c(=S)n1-c1ccccc1)N1CCCCC1 (configuration not stated) ?
VP16 counter: -9.7%; p53 reactivation: 1.7%; CtBP-E1A blk: 6.3; RORgamma inh: 10µM*; Six1-Eya2 blk: -0.2

What do the screens show for `Oc1ccc(-c2csc(Nc3ccccn3)n2)c(O)c1`?
VP16 counter: inconclusive; RORgamma inh: 11.2µM*; Six1-Eya2 blk: 1.7

Results for Cc1cccc(NC(=S)NN(Cc2ccccc2)c2ccccc2)c1C ?
VP16 counter: 3.55µM*; p53 reactivation: 3.0%; CtBP-E1A blk: -6.2; RORgamma inh: 3.55µM*; Six1-Eya2 blk: -3.1

Results for CCOc1cc(/C=C2\SC(=N)N(c3nonc3N)C2=O)ccc1OCCN1CCOCC1 ?
VP16 counter: inconclusive; p53 reactivation: -6.0%; RORgamma inh: 3.16µM*; Six1-Eya2 blk: -27.5

How did COCCCNC(=S)Nc1ccc(OC(F)F)cc1C do in these assays?
VP16 counter: -9.7%; p53 reactivation: 12.9%; CtBP-E1A blk: 7.8; RORgamma inh: 11.2µM*; Six1-Eya2 blk: -1.7

What do the screens show for `COc1ccc(/C=C/C(=O)NC(=S)NCC2CCCO2)cc1` (configuration not stated)?
VP16 counter: -2.9%; p53 reactivation: 4.1%; CtBP-E1A blk: -2.1; RORgamma inh: 1µM*; Six1-Eya2 blk: 0.5

Results for Cc1[nH]nc(-c2ccc(O)cc2O)c1-c1nc2ccccc2s1 ?
VP16 counter: -8.9%; p53 reactivation: 0.9%; CtBP-E1A blk: -3.4; RORgamma inh: 2.8%; Six1-Eya2 blk: -2.4

What do the screens show for `CC(C)N(C(=O)c1nn(C)c2c1CSc1ccccc1-2)C1CCCCC1`?
VP16 counter: -13.9%; p53 reactivation: -3.8%; CtBP-E1A blk: 1.7; RORgamma inh: 0.3%; Six1-Eya2 blk: 0.3

Results for OCCCc1n[nH]c(=S)n1-c1ccccc1 ?
VP16 counter: -0.6%; p53 reactivation: -5.4%; CtBP-E1A blk: 4.2; RORgamma inh: 0.6%; Six1-Eya2 blk: -2.0
